The campaign covered roughly 39,000 compounds. About 3,300 (8.5%) were called active. Shown is part of a subset that was picked to be rich in actives.
Tested on: HepG2
Test: cytotoxicity call (relative viability < 0.9)
Settings: 10 µM

SMILES | cytotoxicity call
CO[C@@H]1CN(C)C(=O)c2ccc(NS(=O)(=O)c3ccccc3C)cc2OC[C@H](C)N(S(C)(=O)=O)C[C@H]1C | inactive
C[C@H](CO)N1C[C@H](C)[C@@H](CN(C)Cc2ccc(-c3ccccc3)cc2)Oc2ccc(NS(=O)(=O)c3cccs3)cc2C1=O | inactive
CC(C)NC(=O)Nc1ccc2c(c1)CC(=O)N([C@H](C)CO)C[C@H](C)[C@H](CN(C)S(=O)(=O)c1ccccc1)O2 | inactive
Cc1noc(C)c1NC(=O)N(C)C[C@@H]1OCCCC[C@@H](C)Oc2ccc(NC(=O)c3ccccc3)cc2C(=O)N([C@H](C)CO)C[C@H]1C | inactive
CC(C)NC(=O)N(C)C[C@H]1Oc2ccc(NS(=O)(=O)c3ccccc3)cc2C(=O)N([C@@H](C)CO)C[C@@H]1C | inactive
Cc1noc(C)c1S(=O)(=O)Nc1ccc2c(c1)C(=O)N([C@@H](C)CO)C[C@@H](C)[C@H](CN(C)C(=O)Nc1ccc(C(F)(F)F)cc1)OCCCC[C@@H](C)O2 | inactive
C[C@H](CO)N1C[C@H](C)[C@@H](CN(C)Cc2ccc(Oc3ccccc3)cc2)Oc2ccc(NC(=O)Cc3cn(C)c4ccccc34)cc2C1=O | active
O=C(Cc1ccccc1)Nc1ccccc1Sc1ccccc1 | inactive
COc1ccc([C@H]([C@H](Cc2ccccc2)OC(C)=O)N(C/C=C/[C@@H](OC(C)=O)c2ccccc2)[C@@H](Cc2ccccc2)C(OC)OC)cc1 | active
Cc1csc2c(N3CCC(Cn4cc(C(C)(C)N)nn4)CC3)ncnc12 | inactive
C[C@@H]1CN([C@H](C)CO)C(=O)c2cc(NC(=O)Nc3cccc4ccccc34)ccc2O[C@H]1CN(C)C(=O)Nc1ccc(F)cc1 | inactive
Cc1noc(C)c1NC(=O)Nc1ccc2c(c1)CC(=O)N([C@@H](C)CO)C[C@H](C)[C@H](CN(C)Cc1ccc(-c3ccccc3)cc1)O2 | inactive
C[C@@H]1CN([C@@H](C)CO)C(=O)c2cc(C#Cc3ccccc3F)cnc2O[C@@H]1CN(C)S(=O)(=O)c1ccccc1 | inactive
CC(C)=Cc1ccc(C#N)c(=S)[nH]1 | inactive
C[C@@H]1CN([C@@H](C)CO)C(=O)c2cc(NS(=O)(=O)c3ccc(Cl)cc3)ccc2O[C@@H](C)CCCCO[C@H]1CN(C)Cc1ccccc1 | inactive
O=S(=O)(NCCCCN(C/C=C/c1ccccc1)C/C=C/c1ccccc1)c1cccc2cnccc12 | inactive
COC(=O)[C@@H](Cc1ccccc1)N[C@H](/C=C/C1CC1)[C@@H](O)CCn1cc(-c2ccc(C(=O)NO)cc2)nn1 | active
C[C@@H]1CN([C@H](C)CO)C(=O)c2cc(Br)cnc2O[C@H]1CN(C)C(=O)Nc1ccc(F)cc1 | inactive
CC(=O)c1cccc(C(F)(F)F)c1 | inactive
C=CC1=C(C)c2cc3[nH]c(cc4nc(cc5[nH]c(cc1n2)c(C)c5CCC(=O)O)C(CCC(=O)O)=C4C)c(C)c3C=C | active
COc1ccc(CN(C)C[C@H]2OCCCC[C@H](C)Oc3ccc(NC(=O)Nc4ccc(C(F)(F)F)cc4)cc3C(=O)N([C@H](C)CO)C[C@H]2C)cc1 | active
Cl.N=C(N)NC(=N)NCCc1ccccc1 | inactive
COc1ccc(S(=O)(=O)N[C@@H]2C=C[C@@H](CC(=O)N3CCN(c4ccccc4)CC3)O[C@H]2CO)cc1 | inactive
C[C@@H]1CCCCO[C@H](CN(C)Cc2ccc(C(F)(F)F)cc2)[C@H](C)CN([C@@H](C)CO)C(=O)c2cc(NC(=O)c3ccccc3)ccc2O1 | active
CN(C)Cc1cn(CC[C@@H]2CC[C@@H](NC(=O)Cc3cccnc3)[C@H](CO)O2)nn1 | inactive

SMILES | cytotoxicity call
C[C@@H]1[C@@H]([Si](C)(C)F)[C@H](CCn2cc([C@H](O)c3ccccc3)nn2)O[C@@]12C(=O)N(c1ccccc1)c1ccccc12 | active
CN(Cc1ccc(/C=C/C(=O)Nc2ccc(-c3cccs3)cc2N)cc1)CC12CC3CC(CC(C3)C1)C2 | inactive
CC(C)N1C[C@H](C)[C@@H](CN(C)Cc2cccc(Cl)c2)Oc2c(NC(=O)c3ccncc3)cccc2C1=O | inactive
COc1ccc(-c2cccc(-c3nc(C(=O)NCC(F)(F)F)cc4c3[C@@H](CCO)N([S@](=O)C(C)(C)C)C4)c2)cc1 | inactive
C[C@@H]1CCCCO[C@@H](CN(C)C(=O)Nc2ccc(F)cc2)[C@@H](C)CN([C@H](C)CO)C(=O)c2cc(NC(=O)Nc3ccc(C(F)(F)F)cc3)ccc2O1 | inactive
C[C@H](CO)N1C[C@H](C)[C@@H](CN(C)C(=O)Nc2ccccc2)Oc2ccc(NS(=O)(=O)c3cn(C)cn3)cc2C1=O | inactive
C[C@H](CO)N1C[C@H](C)[C@H](CN(C)Cc2ccc(C(=O)Nc3ccccc3N)cc2)Oc2ccc(NS(=O)(=O)c3cn(C)cn3)cc2C1=O | inactive
C[C@H]1CN([C@@H](C)CO)C(=O)c2cc(NS(C)(=O)=O)ccc2O[C@@H]1CN(C)C(=O)Nc1ccc(F)cc1 | active
O=[N+]([O-])c1cncn1CCN1CCOCC1 | inactive
Cc1ccc(-c2ncns2)cc1 | inactive
COc1ccc(S(=O)(=O)N(C)C[C@@H]2Oc3ncc(C#Cc4ccccc4)cc3C(=O)N([C@H](C)CO)C[C@@H]2C)cc1 | inactive
C[C@H]1CN([C@@H](C)CO)C(=O)c2cc(NC(=O)NC3CCCCC3)ccc2O[C@@H]1CN(C)S(=O)(=O)c1cn(C)cn1 | inactive
C[C@@H]1CN([C@@H](C)CO)C(=O)c2ccccc2-c2ccccc2CO[C@@H]1CN(C)Cc1cccc(C(F)(F)F)c1 | inactive
C[C@@H]1CN([C@@H](C)CO)C(=O)c2cc(NC(=O)C3CCCCC3)ccc2O[C@@H](C)CCCCO[C@@H]1CN(C)Cc1ccc(Cl)c(Cl)c1 | inactive
CCCNC(=O)N1C[C@H](C)[C@@H](OC)CN(C)C(=O)c2cc(NS(=O)(=O)CC(F)(F)F)ccc2OC[C@H]1C | inactive
CO[C@H]1CN(C)C(=O)c2ccc(NC(=O)C3CC3)cc2OC[C@H](C)N(C(=O)Cc2ccccn2)C[C@@H]1C | inactive
C[C@@H]1CCCCO[C@@H](CN(C)C(=O)CCC(F)(F)F)[C@H](C)CN([C@@H](C)CO)C(=O)c2cc(NC(=O)Nc3ccccc3)ccc2O1 | inactive
N[C@@H](Cn1ccc(=O)c(O)c1)C(=O)O | inactive
COCCOC(=O)N1C(=O)[C@@]2(c3cc(C#CCC(C(=O)OC)C(=O)OC)ccc31)[C@H](C(=O)N1CCCCCCC1)[C@H]1C(=O)O[C@H](c3ccccc3)[C@H](c3ccccc3)N1[C@@H]2c1ccc(O)cc1 | active
COCCNCCn1cnc2c1c(=O)[nH]c(=O)n2C | inactive
C[C@H](CO)N1C[C@H](C)[C@H](CN(C)S(C)(=O)=O)Oc2ccc(NC(=O)Nc3ccc(C(F)(F)F)cc3)cc2CC1=O | inactive
COc1ccc2c3c(n(c2c1)C)[C@@H](CO)N(C[C@]13CCN(CC1)C(=O)Nc1cccc(c1)F)C(=O)CN1CCOCC1 | inactive
C[C@H]1CN([C@@H](C)CO)C(=O)c2cc(NC(=O)c3ccncc3)ccc2O[C@H]1CN(C)S(=O)(=O)c1cccs1 | inactive
C[C@@H]1CN([C@H](C)CO)C(=O)c2cc(NC(=O)C3CCCCC3)ccc2O[C@@H](C)CCCCO[C@@H]1CN(C)Cc1ccc(Cl)c(Cl)c1 | inactive
C[C@@H]1CN([C@@H](C)CO)C(=O)Cc2cc(NC(=O)Nc3cccc4ccccc34)ccc2O[C@@H]1CN(C)S(=O)(=O)c1cccs1 | active

SMILES | cytotoxicity call
CC[C@@H](C)C(=O)O[C@H]1[C@@H]2CC3=C4CC(=O)O[C@@H](c5ccoc5)[C@]4(C)CC[C@@H]3[C@@](C)(C2=O)[C@@H](CC(=O)OC)C1(C)C | inactive
O=C(C1=C[C@@H](c2coc3ccccc3c2=O)C[C@@H](OCCCCO)O1)N1CCN(Cc2ccc3c(c2)OCO3)CC1 | inactive
C[C@@H]1CCCCO[C@H](CN(C)C(=O)Nc2cccc3ccccc23)[C@H](C)CN([C@@H](C)CO)C(=O)c2cc(NC(=O)c3ccncc3)ccc2O1 | inactive
CO[C@@H]1CN(C)C(=O)c2ccc(NC(=O)Nc3ccccc3)cc2OC[C@H](C)N(C(=O)CN(C)C)C[C@@H]1C | inactive
C[C@@H]1CCCCO[C@@H](CN(C)CC2CC2)[C@H](C)CN([C@H](C)CO)C(=O)c2cc(NC(=O)Nc3ccc4c(c3)OCO4)ccc2O1 | inactive
Cn1ccnc1CN1CC[C@]2(COCCN(S(C)(=O)=O)C2)C1 | inactive
C[C@@H]1CCCCO[C@H](CN(C)S(=O)(=O)c2cccs2)[C@@H](C)CN([C@H](C)CO)C(=O)c2cc(NC(=O)Nc3cccc4ccccc34)ccc2O1 | inactive
COCCNC(=O)C[C@@H]1CC[C@H]2[C@@H](COC[C@H](O)CN2S(=O)(=O)c2ccccc2F)O1 | inactive
COc1ccc([Si](C)(C)[C@H]2[C@H](CC(=O)N(CCO)Cc3ccccc3)O[C@@]3(C(=O)N(Cc4cccc(N5CCC5=O)c4)c4ccccc43)[C@@H]2C)cc1 | inactive
C[C@@H]1CN([C@@H](C)CO)C(=O)c2cc(NC(=O)Nc3cccc4ccccc34)ccc2O[C@@H]1CN(C)Cc1ccc(-c2ccccc2)cc1 | inactive
C[C@@H]1CN([C@H](C)CO)C(=O)c2cccc(NC(=O)Nc3ccc(F)cc3)c2O[C@@H]1CN(C)CC1CCCCC1 | inactive
COCC(=O)N1CC[C@@H](O)[C@@H]1Cc1cnn(C)c1 | inactive
C[C@@H]1CN([C@@H](C)CO[Si](C)(C)C(C)(C)C)C(=O)c2cc(NC(=O)Nc3ccccc3)ccc2O[C@@H](C)CCCCO[C@H]1CN(C)S(=O)(=O)c1ccc(F)cc1 | active
CCS(=O)(=O)N1CCC[C@]2(C(=O)NCC3CC3)CN(Cc3cnn(C)c3)C[C@H]2C1 | inactive
C[C@H](CO)N1C[C@H](C)[C@@H](CN(C)Cc2ccc(C(=O)Nc3ccccc3N)cc2)Oc2c(NC(=O)Nc3ccc(C(F)(F)F)cc3)cccc2C1=O | inactive
Cc1noc(C)c1NC(=O)Nc1ccc2c(c1)C(=O)N([C@@H](C)CO)C[C@H](C)[C@@H](CN(C)S(C)(=O)=O)O2 | inactive
COc1cccc(S(=O)(=O)N2C[C@@H](O)COC[C@@H]3O[C@@H](CC(=O)N4CCOCC4)CC[C@H]32)c1 | inactive
C[C@H](CO)N1C[C@H](C)[C@H](CN(C)Cc2ccc(C(F)(F)F)cc2)Oc2ccc(NC(=O)Cc3cn(C)c4ccccc34)cc2C1=O | inactive
Cl.NCCCCC(N)C(=O)O (centres undefined) | inactive
CC(C)(O)C#Cc1cccc(-c2nc(C(=O)Nc3ccc(-c4ccccc4)cc3)cc3c2[C@@H](CCO)N(S(=O)C(C)(C)C)C3)c1 (some centres undefined) | active
CNCC(O)c1ccc(O)c(O)c1.O=C(O)C(O)C(O)C(=O)O (centres undefined) | active
C=CC(=O)Nc1ccccc1[C@@H](CCc1ccc(OC)c(OC)c1)OC(=O)[C@@H]1CCCCN1C(=O)C(=O)C(C)(C)CC | inactive
C[C@@H]1CN([C@@H](C)CO)C(=O)c2cc(NC(=O)C3CCCCC3)ccc2O[C@@H](C)CCCCO[C@H]1CN(C)Cc1ccc(C(F)(F)F)cc1 | active
C[C@@H]1CN([C@@H](C)CO)C(=O)Cc2cc(NC(=O)Nc3ccc(F)cc3)ccc2O[C@@H]1CN(C)CC1CCCCC1 | active

Source: the antibiotic and cytotoxicity screens of Wong et al. (2023)
